Screening data deposited in PubChem BioAssay by several laboratories.
This is a sample that favours compounds with a hit; in the whole collection about 3.3% have one here.
Calb FLC: affects C. albicans growth with fluconazole. 0.57% of 300,000 active. growth inhibition, % (concentration not given with the values). C. albicans CaCi-2 (fluconazole-resistant clinical isolate) + fluconazole, Alamar Blue growth, 48 h;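 active = growth inhibition above about 58% in most replicates, limit read from the data, passing the limit was not always enough; inconclusive = exactly half the replicates above a set limit; inactive = most replicates below a set limit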;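 note: all wells also contain fluconazole at 8 µg/ml as a sub-toxic cotreatment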
Cl transport mod: modulators of human KCC2 chloride dependent transport; 2.2% of 190,000 active; KCC2 cells, thallium flux FluoZin-2 fluorescence; AID 1456; B-score of Tl+ flux slope (higher = more flux/activation; lower = inhibition) at 10 µM;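 active = thallium flux slope and its plate-corrected score both differing from the plate sample mean at a set confidence after two filtering rounds, in either direction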;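 note: slope of fluorescence scaled to starting intensity during 10 to 20 s after thallium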
Efflux pump mplx: antifungal efflux pump inhibition, Nile Red retention; 0.44% of 330,000 active; AID 485275; S. cerevisiae Candida pump triplex; inhibition, % at 10 µM;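 active = plate passing quality check with inhibition over a set limit, or well fluorescence over plate mean plus 4 SD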;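 note: Nile Red retained in pooled yeast measured as flow cytometry median fluorescence; higher means more Nile Red kept so more efflux inhibition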
PHOSPHO1 inh: PHOSPHO1 (human) inhibition; Q8TCT1; recombinant PHOSPHO1, absorbance phosphatase assay; inhibition, % at 13.3 µM; 1.1% of 290,000 active; AID 1565; in the data active = inhibition above about 60%
Target sequence (Q8TCT1 whole entry, looked up): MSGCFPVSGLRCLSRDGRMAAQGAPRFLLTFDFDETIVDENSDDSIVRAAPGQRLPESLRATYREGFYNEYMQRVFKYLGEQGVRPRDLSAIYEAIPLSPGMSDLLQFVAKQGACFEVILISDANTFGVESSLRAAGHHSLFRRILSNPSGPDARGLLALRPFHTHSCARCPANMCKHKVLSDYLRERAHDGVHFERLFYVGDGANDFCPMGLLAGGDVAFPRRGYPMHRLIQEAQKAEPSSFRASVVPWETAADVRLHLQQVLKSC
Cardio protect: modulators protecting cardiomyocytes from myocardial damage | H9c2 cardiomyocytes, H2O2 injury protection, ATPLite, 2 h | protection from H2O2 cell death, % at 20 µM | 0.63% of 360,000 active;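 active = compounds giving at least 50% protection of heart cells from peroxide-induced death in the single-dose screen, raw or plate-pattern-corrected value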
Each line names hits and unclear results; the compound was inactive in the other large screens; ! = not confirmed by another sample.

Nn1c(Cc2cccc3ccccc23)n[nH]c1=S	none
C=CCc1cccc(/C=N/NC(=O)c2ccccc2OC)c1O	none
COc1ccc(/C=C2\SC(=S)N(NC(=O)c3ccncc3)C2=O)cc1OC	none (no result: Cardio protect)
CCC(C)[C@H](NC(=O)[C@@H]1CSC2c3ccccc3C(=O)N21)C(=O)N1CCCCC1 (some centres undefined)	PHOSPHO1 inh 65 (no result: Cl transport mod)
CCN(CC(=O)NCc1ccc(Cl)cc1)C(=O)c1ccc(S(=O)(=O)NCc2ccco2)cc1	none (no result: Cl transport mod)
CCOC(=O)c1ccc(Oc2nc(NC(C)(C)C)nc(N(C)C)n2)cc1	Calb FLC 91 (no result: Cl transport mod)
COC(=O)c1cc(NC(=O)c2cc3ccccc3o2)cc(C(=O)OC)c1	Cardio protect 89.2 (no result: Cl transport mod)
S=c1[nH]nc(-c2ccc(Cl)cc2Cl)n1-c1ccccc1	none (no result: Cl transport mod)
CC(=O)Nc1ccc(S(=O)(=O)NCc2csc(-c3cccnc3)n2)cc1	Cl transport mod 3.2 (no result: Calb FLC)
O=C(COC(=O)c1ccc2c(c1)S(=O)(=O)N=C1CCCCCN12)NCc1cccs1	none
Cc1nn(-c2ccccc2)c(Cl)c1C(=O)NNC(=O)c1ccccc1O	Cardio protect 57.3 (no result: Calb FLC, Cl transport mod, PHOSPHO1 inh)
O=C(NNC(=O)c1ncc(Cl)c(Cl)c1Cl)c1ccc(F)cc1	Cardio protect 77.7 (no result: Cl transport mod)
Cc1ccccc1NC(=O)c1cc(S(=O)(=O)N2CCOCC2)cn1C	none (no result: Cl transport mod)
Oc1ccc(C2CNCCc3c2cc(O)c(O)c3Cl)cc1 (centres undefined)	Cardio protect 58.5! (no result: Cl transport mod, PHOSPHO1 inh)
Cc1ccc(S(=O)(=O)Nc2cccc3c2O[C@H](CN(C)C(=O)Nc2cccc4ccccc24)[C@H](C)CN([C@H](C)CO)C3=O)cc1	none (no result: Calb FLC, Cl transport mod, PHOSPHO1 inh)
COc1cccc(C(=O)NC(=S)N2c3ccccc3CC2C)c1OC (centres undefined)	none (no result: Cl transport mod)
COc1c2c(c(OC)c3ccccc13)[C@]1(OC2)O[C@H](CCO)C[C@H](O)[C@H]1O	none (no result: Calb FLC, Cl transport mod, Efflux pump mplx, PHOSPHO1 inh)
Cc1cc(C)cc(C(=O)Nc2ccc(NC(=O)c3cccs3)cc2)c1	Cardio protect 49.4 (no result: Cl transport mod)
COc1ccc(NC(=O)CS(=O)(=O)c2ccccc2Cl)cc1	none (no result: Cl transport mod)
O=C(NC1CCN(C(=S)NCc2ccco2)CC1)NC12CC3CC(CC(C3)C1)C2	PHOSPHO1 inh 89
COc1ccc(-c2cc(N)n(S(=O)(=O)c3c(F)c(F)c(F)c(F)c3F)n2)cc1OC	Calb FLC 76 (no result: Cl transport mod)
COc1cccc(C(O)c2ncc(-c3ccc(C(F)(F)F)cc3)[nH]2)c1 (centres undefined)	none (no result: Calb FLC, Cl transport mod, Efflux pump mplx, PHOSPHO1 inh)
COc1ccc(-n2cc([N+](=O)[O-])c(=O)c3ccc(Cl)cc32)cc1	none (no result: Cl transport mod, PHOSPHO1 inh)
C=CCN1C(=O)/C(=C/c2ccc(OCC(=O)O)cc2)S/C1=N/c1nccs1	Calb FLC inconclusive
CC1Cc2ccccc2N1C(=S)NC(=O)c1ccc(Cl)cc1Cl (centres undefined)	Cl transport mod 50.8
S=c1nc(-c2ccccc2)[nH]n1-c1ccccc1	Cl transport mod 53
COc1ccc(CCNc2nc(C)nc3c2nnn3Cc2ccccc2)cc1OC	none (no result: Cl transport mod)
COc1cc(NC(=O)CCc2c(C)nc3nc(C)nn3c2C)cc(OC)c1	none (no result: Cl transport mod)
CNC(=O)c1ccc(-c2sc3nc(N4CCOCC4)c4c(c3c2N)CCCC4)o1	Cardio protect 80.0
Cc1csc2nc(CSc3nc4ccccc4o3)cn12	PHOSPHO1 inh 61.2 (no result: Calb FLC)
Cc1ccccc1N1C(=O)CC(Sc2nnc(-c3ccccc3)o2)C1=O (centres undefined)	PHOSPHO1 inh 81.2 (no result: Cl transport mod)
COc1cc(C(=S)N2CCN(c3ccccc3Cl)CC2)cc(O)c1O	Calb FLC 91.4, Cardio protect 84.8
Cc1ccc(-n2c(N)c(C(=O)N3CCOCC3)sc2=S)cc1	PHOSPHO1 inh 76
c1ccc(N/N=C(\Cc2ncc[nH]2)c2ccccc2)cc1	Calb FLC 114.2
O=C1c2ccccc2C(=O)N1CCSc1n[nH]c(=S)s1	PHOSPHO1 inh 99
O=c1[nH]c2ccccc2c2ccccc12	Cardio protect 71
O=C(CSc1nncn1-c1ccccc1)Nc1ccc(N2CCOCC2)cc1	PHOSPHO1 inh 87
CCN(CC(=O)Nc1c(F)cccc1F)C(=O)CNC(=O)c1ccc(Br)o1	none (no result: Cl transport mod, PHOSPHO1 inh)
CCn1c(COc2ccccc2C)nnc1SCC(=O)CC(=O)Nc1ccccc1	PHOSPHO1 inh 69.4
Cc1ccc(Cn2nnc3c(=O)n(CC(=O)N4CCCc5ccccc54)cnc32)cc1	none
COc1ccc(C(=O)CSc2nnc(CCc3ccccc3)n2-c2ccccc2)cc1	PHOSPHO1 inh 79
COC(=O)N=Nc1c(O)n(Cc2ccccc2)c2ccccc12	none
Cc1cccc(Nc2nc3c(c(=O)n(C)c(=O)n3C)n2Cc2ccccc2)c1	none (no result: Efflux pump mplx)
COc1cc(C=NNc2ccccc2[N+](=O)[O-])cc(OC)c1OC	none (no result: Calb FLC, Cl transport mod, Efflux pump mplx, PHOSPHO1 inh)
c1ccc(-c2oc3ncnc(NCCN4CCOCC4)c3c2-c2ccccc2)cc1	Cardio protect 53
Cc1ccc(OCC(=O)Nc2nc(-c3ccccn3)cs2)c(C)c1	Cardio protect 53.0 (no result: Cl transport mod, PHOSPHO1 inh)
Cc1nc(N2CCN(Cc3ccccc3)CC2)nc2c1CCC2	none
O=C(NC(=S)NNC(=O)c1cccs1)c1ccccc1	none (no result: Cl transport mod)
CC(=O)c1ccc(NC(=S)NCCc2ccc(S(N)(=O)=O)cc2)cc1	none
CC1=NN(c2nc(-c3ccc(C)cc3)cs2)C(=O)C1N=Nc1ccc2ccccc2c1 (centres undefined)	none (no result: Cl transport mod)
C=CCc1ccccc1OCC(=O)OCCNC(=O)c1cccnc1	PHOSPHO1 inh 71.1 (no result: Cl transport mod)
Cc1ccc(S(=O)(=O)c2cn(C)c3cc(N4CCN(C)CC4)c(F)cc3c2=O)c(C)c1	none (no result: Cl transport mod)
C[C@H]1CN([C@@H](C)CO)C(=O)CCCn2cc(nn2)CO[C@@H]1CN(C)S(=O)(=O)c1ccc(C#N)cc1	none (no result: Calb FLC, Cl transport mod, Efflux pump mplx, PHOSPHO1 inh)
CSC1=C(C#N)C(c2ccncc2)C(C(=O)Nc2ccccc2)=C(C)N1 (centres undefined)	PHOSPHO1 inh 61.5
Cc1cc(C)c2c(N)c(C(=O)Nc3nccs3)sc2n1	none
Cc1ccc(-n2c(-c3nn(C)c(C)c3Cl)n[nH]c2=S)cc1	PHOSPHO1 inh 95.0
Cc1cccc(-n2nnc(C(=O)NCc3ccc4c(c3)OCO4)c2N)c1	PHOSPHO1 inh 60.5
Cc1[nH]c2ccccc2c1C(=O)CN1CCC(C)CC1	PHOSPHO1 inh 69.5
CC1CCCCC12NC(=O)N(CC(=O)Nc1ccccc1N1CCOCC1)C2=O (centres undefined)	none
Cc1ccnn1CCC(=O)N1CCCC(N2CCN(c3cccc(Cl)c3)CC2)C1 (centres undefined)	none (no result: Cl transport mod)
O=C(NC1CCCC1)C1CCCN(S(=O)(=O)c2ccc(F)cc2)C1 (centres undefined)	none (no result: Cl transport mod)
COC(=O)N/N=C(\C)c1cccc(C(F)(F)F)c1	none (no result: Cl transport mod)
O=C(COc1ccc(F)cc1)Nc1nc(-c2ccccn2)cs1	Calb FLC 90.4, Cardio protect 58.7 (no result: Cl transport mod, PHOSPHO1 inh)
O=C(NC12CC3CC(CC(C3)C1)C2)N1CCN(C2CCCCC2)CC1	none
Cc1ccc(S(=O)(=O)Nc2ccc(O)c3cccnc23)cc1	none (no result: Cl transport mod)
CC1CCN(C(=O)CSc2ccc(-c3cccc([N+](=O)[O-])c3)nn2)CC1	none
O=C(CSc1nnc(-c2ccco2)c(-c2ccco2)n1)Nc1ccccc1	PHOSPHO1 inh 63.8
C=CCOC(=O)C1=C(C)NC(SCC(N)=O)=C(C#N)C1c1cccs1 (centres undefined)	none
CNC(=O)c1ccc(-c2sc3nc(N4CCOCC4)c4c(c3c2N)CC(C)(C)OC4)o1	Cardio protect 96.9
